Measurements: PubChem BioAssay (Tox21)
Unmarked numbers belong to inactive results. Records with an inconclusive call do not appear. Entries that show only a call come without a potency. The source made the active and inactive calls. Unless noted, calls come from the whole dose curve; as a rule, active = well fitted curve in the direction sought with a large enough effect in the repeat runs; inconclusive = weak or mixed curves; inactive = no such curve, though single readings can be large; an effect the other way counts as inactive or inconclusive.

Tests used:
[1] = biological target: Thyrotropin-releasing hormone receptor (Homo sapiens) (UniProt P34981); experiment: qHTS assay to identify small molecule agonists of the thyrotropin-releasing hormone receptor (TRHR) signaling pathway (AID 1346891; calls by dose curve;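 note: HEK293 cells expressing TRHR with calcium dye readout; series mostly up to about 58 µM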)
How it was run: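 In 1536-format, 1500 TRHR-Hek293 cells per well grew 18 h, took up calcium dye for 2 h at 37 °C, received compound, and were read kinetically; 15-point titrations, triplicates.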

[2] = Caspase-3/7 induction in HepG2 cells by small molecules, qHTS assay (AID 1346978); note: nearly all actives have a fitted effect of over 15% in size; note: potency is the fitted concentration of half-maximal effect
How it was run: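 Caspase-3/7 induction was measured by Caspase-Glo 3/7 luminescence (30 min, room temperature) after a 17 hr compound exposure of wild-type HepG2 cells seeded at 2,000 per well and pre-incubated 5 hr.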

[3] = Caspase-3/7 induction in CHO-K1 cells by small molecules, qHTS assay (AID 1346980); note: nearly all actives have a fitted effect of over 15% in size
How it was run: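 Luminescent Caspase-Glo 3/7 read (30min, room temperature) quantified apoptosis induction. Cells were wild-type CHO-K1, treated with compound for 17hr at 37 C and 5% CO2.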

[4] = biological target: Nuclear receptor subfamily 1 group I member 2 (Homo sapiens) (UniProt O75469); experiment: Human pregnane X receptor (PXR) small molecule agonists, qHTS assay (AID 1346982); note: nearly all actives have a fitted effect of over 35% in size; note: potency is the fitted concentration of half-maximal effect
How it was run: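 After plating in 5% charcoal-stripped FBS and a 5 hr rest, PXR-Luc HepG2 cells received compounds in DMSO. Following 24 hr at 37 C, ONE-Glo was added and light output read.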

[5] = biological target: Cytochrome P450 2D6 (Homo sapiens) (UniProt P10635); experiment: Cytochrome P450 Family 2 Subfamily D Member 6 (CYP2D6) small molecule antagonists: luciferase reporter qHTS assay (AID 1671196); note: nearly all actives have a fitted effect of over 50% in size; note: potency is the fitted concentration of half-maximal effect
How it was run: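 Quantitative HTS of Tox21 chemicals against CYP2D6 using a luminescent proluciferin substrate. After NADPH addition, 1 h room-temperature reaction; luminescence recorded 20 min post detection reagent.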

[6] = biological target: Cytochrome P450 2C19 (Homo sapiens) (UniProt P33261); experiment: Cytochrome P450 Family 2 Subfamily C Member 19 (CYP2C19) small molecule antagonists: luciferase reporter qHTS assay (AID 1671197); note: nearly all actives have a fitted effect of over 65% in size; note: potency is the fitted concentration of half-maximal effect
How it was run: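 Compounds were tested on CYP2C19 activity via proluciferin conversion to luciferin. The 37C, 1 h reaction followed NADPH addition; detection reagent stopped it.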

[7] = biological target: Cytochrome P450 2C9 (Homo sapiens) (UniProt P11712); experiment: Cytochrome P450 Family 2 Subfamily C Member 9 (CYP2C9) small molecule antagonists: luciferase reporter qHTS assay (AID 1671198); note: nearly all actives have a fitted effect of over 50% in size; note: potency is the fitted concentration of half-maximal effect
How it was run: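 Enzyme-substrate mix preincubated with compound 10 min at room temperature; reaction started with NADPH regeneration solution, 1 h 37C. Luminescent luciferin product read after 20 min detection reagent.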

[8] = biological target: Cytochrome P450 1A2 (Homo sapiens) (UniProt P05177); experiment: Cytochrome P450 Family 1 Subfamily A Member 2 (CYP1A2) small molecule antagonists: luciferase reporter qHTS assay (AID 1671199); note: nearly all actives have a fitted effect of over 50% in size; note: potency is the fitted concentration of half-maximal effect
How it was run: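 Quantitative high-throughput format using the P450-Glo CYP1A2 system. Reaction initiated by NADPH regeneration solution, 1 h at room temperature, then stopped with detection reagent; luminescence measured 20 min later.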

[9] = biological target: Voltage-gated inwardly rectifying potassium channel KCNH2 (Homo sapiens) (UniProt Q12809); experiment: Human Ether-a-go-go-Related Gene (hERG) channel small molecule antagonists: fluorescence cell-based qHTS assay (AID 1671200); note: nearly all actives have a fitted effect of over 50% in size; note: potency is the fitted concentration of half-maximal effect
How it was run: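 Measured: Tl+ flux via fluorescence (480/540 nm) in hERG-expressing U2OS cells after 1 h dye loading at room temperature.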

[10] = biological target: Cytochrome P450 3A4 (Homo sapiens) (UniProt P08684); experiment: Cytochrome P450 Family 3 Subfamily A Member 4 (CYP3A4) small molecule antagonists: luciferase reporter qHTS assay (AID 1671201); note: nearly all actives have a fitted effect of over 50% in size; note: potency is the fitted concentration of half-maximal effect
How it was run: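 Setup: enzyme-substrate mix, compound pin transfer, 10 min RT. Reaction: NADPH regeneration solution, 1 h RT. Readout: detection reagent stops turnover, luminescence measured after 20 min, expressed in relative luminescence units.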

[11] = Caspase-3/7 induction in HepG2 cells by small molecules, qHTS cell viability counter screen (AID 1346981); note: nearly all actives have a fitted effect of over 30% in size; note: potency is the fitted concentration of half-maximal effect
How it was run: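 The parent HepG2 line is plated at 2,000 cells per well and rested 5 hr before compound pinning from DMSO stocks. Following a 16-hr treatment at 37 C, a fluorogenic live-cell substrate (CellTiter-Fluor) reports viability after 1 hr.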

[12] = Human pregnane X receptor (PXR) small molecule agonists, qHTS cell viability counter screen (AID 1346977); note: nearly all actives have a fitted effect of over 50% in size; note: potency is the fitted concentration of half-maximal effect
How it was run: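 Readout is CellTiter-Fluor fluorescence from PXR-Luc HepG2 cells. Plated cells rested 5hr, then were treated with compounds for 24hr at 37C and 5% CO2, with reagent present during the last hour.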

[13] = Caspase-3/7 induction in CHO-K1 cells by small molecules, qHTS cell viability counter screen (AID 1346979); note: nearly all actives have a fitted effect of over 35% in size; note: potency is the fitted concentration of half-maximal effect
How it was run: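 To flag cytotoxic compounds, treated CHO-K1 wild-type cells were given CellTiter-Fluor at 16hr and read fluorescently after 1hr at 37C; the caspase-3/7 luminescence was measured in these same wells.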

[14] = biological target: Nuclear receptor subfamily 1 group I member 2 (Homo sapiens) (UniProt O75469); experiment: Human pregnane X receptor (PXR) activation by small molecules, qHTS assay (AID 1346985); note: nearly all actives have a fitted effect of over 40% in size
How it was run: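 DPX-2 cells (HepG2 co-transfected with a PXR response element and a CYP3A4-promoter luciferase construct) were seeded at 2,000 per well, rested 5 hr at 37C, then exposed to DMSO-dissolved compounds for 24 hr. Activation was read as luciferase luminescence.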

[15] = biological target: Nuclear receptor subfamily 1 group I member 2 (Homo sapiens) (UniProt O75469); experiment: CYP3A4 induction through human pregnane X receptor (PXR) by small molecules, qHTS assay (AID 1346984); note: nearly all actives have a fitted effect of over 40% in size
How it was run: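 Human PXR activation is tracked via CYP3A4 promoter-luciferase in DPX-2 (HepG2) cells. Compounds treat cells for 24hr at 37C, and luminescence is read after One-Glo.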

Chain of Thyrotropin-releasing hormone receptor (Homo sapiens) (P34981 whole entry, looked up): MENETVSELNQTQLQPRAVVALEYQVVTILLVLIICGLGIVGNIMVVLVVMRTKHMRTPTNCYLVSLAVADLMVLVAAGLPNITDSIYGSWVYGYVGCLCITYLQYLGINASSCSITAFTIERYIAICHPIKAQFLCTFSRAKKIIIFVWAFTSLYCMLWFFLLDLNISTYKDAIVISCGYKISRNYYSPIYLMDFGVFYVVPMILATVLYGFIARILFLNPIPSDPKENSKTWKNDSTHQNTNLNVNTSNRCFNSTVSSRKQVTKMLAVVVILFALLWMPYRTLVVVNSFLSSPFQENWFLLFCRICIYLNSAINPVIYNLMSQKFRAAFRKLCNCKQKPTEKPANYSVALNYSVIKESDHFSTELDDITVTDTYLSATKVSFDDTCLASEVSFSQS
Chain of Cytochrome P450 2C19 (Homo sapiens) (P33261 whole entry, looked up): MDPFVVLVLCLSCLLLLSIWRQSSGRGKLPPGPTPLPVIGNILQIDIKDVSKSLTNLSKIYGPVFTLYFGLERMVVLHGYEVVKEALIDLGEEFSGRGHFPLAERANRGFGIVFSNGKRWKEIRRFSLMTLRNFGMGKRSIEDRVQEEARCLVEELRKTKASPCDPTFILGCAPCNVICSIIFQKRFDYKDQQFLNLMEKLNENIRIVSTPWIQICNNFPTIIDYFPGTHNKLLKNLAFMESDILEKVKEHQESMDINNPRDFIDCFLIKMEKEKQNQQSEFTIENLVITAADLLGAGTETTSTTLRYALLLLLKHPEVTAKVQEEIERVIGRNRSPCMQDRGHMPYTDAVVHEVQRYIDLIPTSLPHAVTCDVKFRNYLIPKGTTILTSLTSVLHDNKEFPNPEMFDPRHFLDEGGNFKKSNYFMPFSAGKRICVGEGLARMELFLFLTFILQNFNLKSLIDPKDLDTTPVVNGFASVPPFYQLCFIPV
Chain of Cytochrome P450 2C9 (Homo sapiens) (P11712 whole entry, looked up): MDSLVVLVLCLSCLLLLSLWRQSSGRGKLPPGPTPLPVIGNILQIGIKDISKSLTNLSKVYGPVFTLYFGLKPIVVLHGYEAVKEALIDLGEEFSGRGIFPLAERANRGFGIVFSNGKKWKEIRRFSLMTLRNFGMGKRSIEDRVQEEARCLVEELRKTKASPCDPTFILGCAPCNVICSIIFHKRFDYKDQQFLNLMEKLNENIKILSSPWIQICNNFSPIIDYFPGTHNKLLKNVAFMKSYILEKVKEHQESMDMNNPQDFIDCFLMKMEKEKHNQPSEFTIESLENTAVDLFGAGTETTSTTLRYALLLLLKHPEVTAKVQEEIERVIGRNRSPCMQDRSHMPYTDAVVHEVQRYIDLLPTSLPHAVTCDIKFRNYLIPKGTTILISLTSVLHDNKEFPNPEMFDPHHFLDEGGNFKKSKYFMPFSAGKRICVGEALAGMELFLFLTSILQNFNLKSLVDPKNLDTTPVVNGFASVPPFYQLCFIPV
Chain of Cytochrome P450 1A2 (Homo sapiens) (P05177 whole entry, looked up): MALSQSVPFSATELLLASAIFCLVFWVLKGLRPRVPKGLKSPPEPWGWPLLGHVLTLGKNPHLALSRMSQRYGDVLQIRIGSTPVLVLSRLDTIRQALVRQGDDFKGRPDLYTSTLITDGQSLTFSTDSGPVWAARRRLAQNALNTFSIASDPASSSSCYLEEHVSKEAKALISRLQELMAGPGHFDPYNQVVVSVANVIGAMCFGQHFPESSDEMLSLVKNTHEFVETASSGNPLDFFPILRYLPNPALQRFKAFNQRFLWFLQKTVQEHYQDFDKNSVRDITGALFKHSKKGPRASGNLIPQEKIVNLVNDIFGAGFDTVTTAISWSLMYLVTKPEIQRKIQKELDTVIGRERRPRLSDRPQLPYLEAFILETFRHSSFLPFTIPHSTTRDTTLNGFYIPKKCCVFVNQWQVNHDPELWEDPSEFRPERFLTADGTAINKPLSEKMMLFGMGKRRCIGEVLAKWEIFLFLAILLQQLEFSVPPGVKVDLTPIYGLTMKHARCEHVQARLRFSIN
Chain of Cytochrome P450 2D6 (Homo sapiens) (P10635 whole entry, looked up): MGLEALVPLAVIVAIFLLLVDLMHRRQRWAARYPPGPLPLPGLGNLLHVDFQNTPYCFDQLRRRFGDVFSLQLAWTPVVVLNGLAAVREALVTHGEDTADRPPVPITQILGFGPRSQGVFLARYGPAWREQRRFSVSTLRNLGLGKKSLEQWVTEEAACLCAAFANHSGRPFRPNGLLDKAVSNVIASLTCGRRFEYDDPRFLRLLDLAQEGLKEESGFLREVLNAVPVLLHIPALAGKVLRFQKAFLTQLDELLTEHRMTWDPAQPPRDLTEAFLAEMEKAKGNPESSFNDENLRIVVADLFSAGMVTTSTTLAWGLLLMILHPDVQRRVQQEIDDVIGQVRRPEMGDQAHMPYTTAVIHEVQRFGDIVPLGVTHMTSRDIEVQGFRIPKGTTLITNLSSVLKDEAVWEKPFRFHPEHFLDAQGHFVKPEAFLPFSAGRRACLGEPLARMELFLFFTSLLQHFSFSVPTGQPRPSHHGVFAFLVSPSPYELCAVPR
Chain of Voltage-gated inwardly rectifying potassium channel KCNH2 (Homo sapiens) (Q12809 whole entry, looked up): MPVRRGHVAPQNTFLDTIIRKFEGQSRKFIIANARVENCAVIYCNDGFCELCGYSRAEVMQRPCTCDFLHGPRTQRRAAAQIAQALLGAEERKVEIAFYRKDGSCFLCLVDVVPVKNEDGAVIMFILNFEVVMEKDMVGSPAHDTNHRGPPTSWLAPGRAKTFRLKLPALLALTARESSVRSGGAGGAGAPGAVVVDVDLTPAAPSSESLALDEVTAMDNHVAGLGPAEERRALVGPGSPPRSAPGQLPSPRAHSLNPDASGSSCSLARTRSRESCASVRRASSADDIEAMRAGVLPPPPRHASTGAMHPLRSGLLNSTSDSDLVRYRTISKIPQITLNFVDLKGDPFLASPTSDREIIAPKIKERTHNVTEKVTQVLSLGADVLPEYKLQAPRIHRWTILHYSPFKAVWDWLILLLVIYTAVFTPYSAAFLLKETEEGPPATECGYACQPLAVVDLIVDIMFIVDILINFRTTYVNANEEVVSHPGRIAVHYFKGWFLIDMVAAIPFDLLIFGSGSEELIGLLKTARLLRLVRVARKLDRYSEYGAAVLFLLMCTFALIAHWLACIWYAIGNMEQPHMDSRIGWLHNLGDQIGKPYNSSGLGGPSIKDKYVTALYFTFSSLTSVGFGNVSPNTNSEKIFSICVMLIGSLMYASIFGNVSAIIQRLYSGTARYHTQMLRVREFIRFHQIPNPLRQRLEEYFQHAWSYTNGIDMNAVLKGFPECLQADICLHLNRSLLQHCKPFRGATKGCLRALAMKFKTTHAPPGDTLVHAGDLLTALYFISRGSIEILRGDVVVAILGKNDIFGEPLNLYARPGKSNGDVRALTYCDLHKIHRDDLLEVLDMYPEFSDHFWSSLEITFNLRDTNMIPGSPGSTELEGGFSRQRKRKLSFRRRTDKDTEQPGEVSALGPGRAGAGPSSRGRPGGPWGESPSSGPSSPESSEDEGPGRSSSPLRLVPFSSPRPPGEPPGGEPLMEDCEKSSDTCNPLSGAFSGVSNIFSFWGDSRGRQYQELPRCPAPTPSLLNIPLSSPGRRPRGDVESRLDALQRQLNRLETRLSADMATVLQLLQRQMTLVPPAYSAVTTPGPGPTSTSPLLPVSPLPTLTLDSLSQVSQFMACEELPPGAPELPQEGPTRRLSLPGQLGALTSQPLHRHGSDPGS
Chain of Cytochrome P450 3A4 (Homo sapiens) (P08684 whole entry, looked up): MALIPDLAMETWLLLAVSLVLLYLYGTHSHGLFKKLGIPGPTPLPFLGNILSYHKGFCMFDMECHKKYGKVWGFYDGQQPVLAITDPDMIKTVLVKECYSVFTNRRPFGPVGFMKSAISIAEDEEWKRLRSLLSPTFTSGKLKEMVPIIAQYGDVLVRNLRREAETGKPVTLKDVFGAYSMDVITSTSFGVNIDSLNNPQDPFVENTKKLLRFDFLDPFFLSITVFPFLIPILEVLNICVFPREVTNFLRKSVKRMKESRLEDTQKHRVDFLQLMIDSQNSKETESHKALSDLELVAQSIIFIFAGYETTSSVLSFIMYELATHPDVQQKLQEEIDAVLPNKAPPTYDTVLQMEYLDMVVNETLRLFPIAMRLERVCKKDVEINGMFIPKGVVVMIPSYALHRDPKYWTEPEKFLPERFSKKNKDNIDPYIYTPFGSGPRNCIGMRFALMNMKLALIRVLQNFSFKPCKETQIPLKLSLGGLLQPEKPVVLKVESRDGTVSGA
Chain of Nuclear receptor subfamily 1 group I member 2 (Homo sapiens) (O75469 whole entry, looked up): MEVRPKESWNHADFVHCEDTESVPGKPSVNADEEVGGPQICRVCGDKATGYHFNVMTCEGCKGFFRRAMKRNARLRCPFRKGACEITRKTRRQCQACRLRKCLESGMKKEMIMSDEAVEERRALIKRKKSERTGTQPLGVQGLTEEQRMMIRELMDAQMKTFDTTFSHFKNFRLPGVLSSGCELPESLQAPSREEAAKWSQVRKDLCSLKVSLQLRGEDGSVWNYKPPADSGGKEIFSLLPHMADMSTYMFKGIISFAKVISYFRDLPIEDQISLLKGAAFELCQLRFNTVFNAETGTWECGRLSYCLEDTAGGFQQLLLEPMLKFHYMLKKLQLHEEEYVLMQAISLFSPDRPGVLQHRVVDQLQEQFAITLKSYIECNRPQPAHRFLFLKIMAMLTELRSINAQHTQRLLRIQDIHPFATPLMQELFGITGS

| Compound | Potency [1] | Potency [2] | outcome [3] | Potency [4] | Potency [5] | Potency [6] | Potency [7] | Potency [8] | Potency [9] | Potency [10] | Potency [11] | Potency [12] | Potency [13] | Potency [14] | Potency [15] |
| --- | --- | --- | --- | --- | --- | --- | --- | --- | --- | --- | --- | --- | --- | --- | --- |
| C=CC(C)(C)CC(=O)OC | inactive | inactive | inactive | 68.8 µM (active) | 63.5 µM (active) | 35.7 µM (active) | 35.7 µM (active) | 20.1 µM (active) | inactive | 63.5 µM (active) | – | – | – | – | – |
| CSc1ccc(Oc2ccc(S(N)(=O)=O)cc2CN(C)C)cc1C | inactive | inactive | inactive | 19.3 µM (active) | – | 35.6 µM (active) | – | – | 6.92 µM (active) | inactive | inactive | – | – | – | – |
| Cc1cnc(C)c(C)n1 | – | inactive | inactive | inactive | inactive | inactive | inactive | – | inactive | inactive | inactive | inactive | inactive | – | – |
| CCC(=O)OC/C=C/c1ccccc1 | – | inactive | inactive | inactive | inactive | – | 39.9 µM (active) | – | inactive | – | inactive | inactive | inactive | – | – |
| CO[C@@]12[C@H](COC(N)=O)C3=C(C(=O)C(C)=C(N)C3=O)N1C[C@@H]1N[C@@H]12 | – | 11.9 µM (active) | inactive | inactive | – | inactive | – | 30.9 µM (active) | inactive | – | 11.9 µM (active) | 11.9 µM (active) | 13.3 µM (active) | inactive | – |
| O=C(CCC1CCN(Cc2ccccc2)CC1)c1ccc2c(c1)NCCCC2 | inactive | inactive | inactive | – | 8.71 µM (active) | inactive | inactive | inactive | 4.77 µM (active) | inactive | inactive | – | – | – | – |
| CCOC(=O)N1CCC(n2c(=O)[nH]c3cc(Cl)ccc32)CC1 | inactive | inactive | inactive | inactive | inactive | 9.77 µM (active) | 9.77 µM (active) | – | inactive | – | – | – | – | – | – |
| C=C(C)C(=O)OCCOC(=O)CC(C)=O | – | inactive | inactive | inactive | inactive | inactive | – | – | inactive | – | inactive | inactive | inactive | – | – |
| O=C1NCCN1 | – | inactive | inactive | inactive | 21.5 µM (active) | 34.1 µM (active) | inactive | – | inactive | inactive | inactive | inactive | inactive | – | – |
| CC1C2CC(CC2C2CCCC(O)C2)C1(C)C (stereo not drawn) | inactive | – | inactive | inactive | – | 35.6 µM (active) | 35.6 µM (active) | – | 24.5 µM (active) | – | inactive | – | 68.6 µM (active) | – | – |
| OCCSc1ccccc1 | – | inactive | inactive | inactive | inactive | inactive | inactive | 39.9 µM (active) | inactive | inactive | inactive | inactive | inactive | – | – |
| N#C/C(=C1/SC[C@@H](c2ccc(Cl)cc2Cl)S1)n1ccnc1 | inactive | inactive | inactive | inactive | 0.219 µM (active) | – | 0.389 µM (active) | 0.288 µM (active) | 3.01 µM (active) | – | inactive | – | – | – | – |
| O=C(/C=C/c1ccccc1)OCCCc1ccccc1 | – | inactive | inactive | inactive | inactive | 39.9 µM (active) | 22.4 µM (active) | 12.6 µM (active) | – | inactive | inactive | inactive | inactive | – | – |
| CC[C@@H]([C@H](C)O)n1ncn(-c2ccc(N3CCN(c4ccc(OC[C@@H]5CO[C@@](Cn6cncn6)(c6ccc(F)cc6F)C5)cc4)CC3)cc2)c1=O | inactive | – | inactive | 10.6 µM (active) | – | – | – | inactive | – | – | – | – | 7.5 µM (active) | – | – |
| C/C=C(\C)C(=O)OCCC(C)CCC=C(C)C (stereo not drawn) | – | inactive | inactive | inactive | inactive | 20 µM (active) | 39.9 µM (active) | – | inactive | 20 µM (active) | inactive | inactive | inactive | – | – |
| CC(C)CCCC(=O)O | – | inactive | inactive | inactive | inactive | inactive | inactive | inactive | inactive | inactive | inactive | inactive | inactive | – | – |
| CC1=C(/C=C/C(C)=C\C=C\C(C)=C\C(=O)O)C(C)(C)CCC1 | inactive | inactive | inactive | 54.5 µM (active) | – | – | – | inactive | – | 22.4 µM (active) | – | – | – | – | – |
| O=C(O)c1c(O)c(-c2ccccc2)nc2ccccc12 | – | inactive | inactive | inactive | inactive | – | 30.9 µM (active) | 17.4 µM (active) | inactive | – | inactive | inactive | inactive | – | – |
| NC(=O)Cn1c(=O)cc(CCN2CCN(c3nccc4sccc34)CC2)c2ccc(F)cc21 | inactive | inactive | inactive | inactive | 35.6 µM (active) | – | 63.3 µM (active) | – | inactive | – | – | – | – | – | – |
| Brc1cc(-c2ccc(Br)c(Br)c2Br)cc(Br)c1Br | inactive | inactive | inactive | 30.2 µM (active) | inactive | – | inactive | – | inactive | inactive | inactive | – | – | – | – |
| CCn1cc(C(=O)O)c(=O)c2cc(F)c(N3CCNCC3)nc21 | – | inactive | inactive | inactive | inactive | – | inactive | inactive | inactive | inactive | inactive | – | inactive | inactive | inactive |
